Test results reported in PubChem BioAssay AID1159580 (chemical genetic matrix, 2015).
Among all 5,500 compounds or so, about 2,000 (36%) were called active. Not shown: some 18% with an inconclusive outcome. Cut-off read from the data, not from the text of the source: active = normalized growth mostly below about 0.91 (no sharp cut-off); inconclusive = no clear call, values can overlap the other calls; inactive = mostly above about 0.92. This is one part of the list.

Assay: chemical genetic growth profiling, strain panel (AID 1159580);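 note: tested at 20 µM; growth read once vehicle control cultures reached saturation at 30 °C; 1 = growth at the plate median or of vehicle wells; lower values mean less growth of the strain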
Conditions: growth OD

Measured: normalized growth

CC(=O)O[C@H]1CC[C@]2(C)C3CC[C@@]4(C)C(CC5O[C@@]6(CCC(C)CO6)[C@@H](C)C54)C3CC[C@@H]2C1 (stereo partly specified)
inactive: S. cerevisiae deletion strains, locus YJR066W, strain TOR1, stronger effect = lower value 0.946 | S. cerevisiae deletion strains, locus YJR075W, strain HOC1, stronger effect = lower value 0.982 | S. cerevisiae deletion strains, locus YKL009W, strain mrt4, stronger effect = lower value 1.04 | S. cerevisiae deletion strains, locus YKL068W, stronger effect = lower value 1 | S. cerevisiae deletion strains, locus YKL160W, strain elf1, stronger effect = lower value 1.01 | S. cerevisiae deletion strains, locus YKL190W, strain CNB1, stronger effect = lower value 1 | S. cerevisiae deletion strains, locus YKR001C, strain vps1, stronger effect = lower value 0.998 | S. cerevisiae deletion strains, locus YKR026C, strain gcn3, stronger effect = lower value 1.02 | S. cerevisiae deletion strains, locus YKR091W, strain srl3, stronger effect = lower value 1.02 | S. cerevisiae deletion strains, locus YLL001W, strain dnm1, stronger effect = lower value 1.01 | S. cerevisiae deletion strains, locus YLL026W, stronger effect = lower value 1.02 | S. cerevisiae deletion strains, locus YLL041C, strain sdh2, stronger effect = lower value 1.02 | S. cerevisiae deletion strains, locus YLR027C, strain aat2, stronger effect = lower value 1 | S. cerevisiae deletion strains, locus YLR039C, strain RIC1, stronger effect = lower value 0.992 | S. cerevisiae deletion strains, locus YLR058C, strain SHM2, stronger effect = lower value 0.993 | S. cerevisiae deletion strains, locus YLR102C, strain apc9, stronger effect = lower value 0.991 | S. cerevisiae deletion strains, locus YLR113W, strain HOG1, stronger effect = lower value 0.963 | S. cerevisiae deletion strains, locus YLR221C, strain rsa3, stronger effect = lower value 1.03 | S. cerevisiae deletion strains, locus YLR258W, strain gsy2, stronger effect = lower value 1.01 | S. cerevisiae deletion strains, locus YLR262C, strain YPT6 (second series), stronger effect = lower value 1.01 | S. cerevisiae deletion strains, locus YLR268W, strain sec22, stronger effect = lower value 0.998 | S. cerevisiae deletion strains, locus YLR320W, strain mms22, stronger effect = lower value 1.03 | S. cerevisiae deletion strains, locus YLR330W, strain CHS5, stronger effect = lower value 0.984 | S. cerevisiae deletion strains, locus YLR342W, strain FKS1 (second series), stronger effect = lower value 1.01 | S. cerevisiae deletion strains, locus YLR342W, strain FKS1, stronger effect = lower value 1.03 | S. cerevisiae deletion strains, locus YLR357W, strain rsc2, stronger effect = lower value 1.01 | S. cerevisiae deletion strains, locus YLR370C, strain arc18, stronger effect = lower value 1.02 | S. cerevisiae deletion strains, locus YLR371W, strain rom2, stronger effect = lower value 0.99 | S. cerevisiae deletion strains, locus YLR384C, strain iki3, stronger effect = lower value 0.99 | S. cerevisiae deletion strains, locus YLR418C, strain cdc73, stronger effect = lower value 0.947 | S. cerevisiae deletion strains, locus YML016C, strain PPZ1, stronger effect = lower value 0.992 | S. cerevisiae deletion strains, locus YML032C, strain rad52, stronger effect = lower value 0.977 | S. cerevisiae deletion strains, locus YML120C, strain ndi1, stronger effect = lower value 1.03 | S. cerevisiae deletion strains, locus YML124C, strain tub3, stronger effect = lower value 0.979 | S. cerevisiae deletion strains, locus YMR058W, strain fet3, stronger effect = lower value 1.01 | S. cerevisiae deletion strains, locus YMR078C, strain ctf18, stronger effect = lower value 1 | S. cerevisiae deletion strains, locus YMR125W, strain sto1, stronger effect = lower value 1.03 | S. cerevisiae deletion strains, locus YMR129W, stronger effect = lower value 1 | S. cerevisiae deletion strains, locus YMR205C, strain PFK2, stronger effect = lower value 0.999 | S. cerevisiae deletion strains, locus YMR223W, strain ubp8, stronger effect = lower value 0.984 | S. cerevisiae deletion strains, locus YMR231W, strain pep5, stronger effect = lower value 1.01 | S. cerevisiae deletion strains, locus YMR263W, strain SAP30, stronger effect = lower value 0.996 | S. cerevisiae deletion strains, locus YMR307W, strain GAS1, stronger effect = lower value 1.12 | S. cerevisiae deletion strains, locus YNL067W, strain RPL9B, stronger effect = lower value 0.98 | S. cerevisiae deletion strains, locus YNL071W, strain lat1, stronger effect = lower value 1 | S. cerevisiae deletion strains, locus YNL128W, strain TEP1, stronger effect = lower value 0.998 | S. cerevisiae deletion strains, locus YNL153C, strain GIM3, stronger effect = lower value 0.984 | S. cerevisiae deletion strains, locus YNL183C, strain NPR1, stronger effect = lower value 0.964 | S. cerevisiae deletion strains, locus YNL209W, strain ssb2, stronger effect = lower value 1 | S. cerevisiae deletion strains, locus YNL233W, strain BNI4, stronger effect = lower value 1.02 | S. cerevisiae deletion strains, locus YNL248C, strain rpa49, stronger effect = lower value 1.02 | S. cerevisiae deletion strains, locus YNL250W, strain rad50, stronger effect = lower value 0.975 | S. cerevisiae deletion strains, locus YNL271C, strain bni1, stronger effect = lower value 0.989 | S. cerevisiae deletion strains, locus YNL298W, strain CLA4, stronger effect = lower value 1 | S. cerevisiae deletion strains, locus YNL307C, strain MCK1, stronger effect = lower value 0.996 | S. cerevisiae deletion strains, locus YNL322C, strain KRE1 (second series), stronger effect = lower value 1.03 | S. cerevisiae deletion strains, locus YNR049C, strain mso1, stronger effect = lower value 0.995 | S. cerevisiae deletion strains, locus YNR052C, strain pop2, stronger effect = lower value 0.983 | S. cerevisiae deletion strains, locus YOL012C, strain htz1 0.761 | S. cerevisiae deletion strains, locus YOL147C, strain pex11, stronger effect = lower value 0.986 | S. cerevisiae deletion strains, locus YOR001W, strain rrp6, stronger effect = lower value 1.01 | S. cerevisiae deletion strains, locus YOR061W, strain CKA2, stronger effect = lower value 0.999 | S. cerevisiae deletion strains, locus YOR069W, strain VPS5, stronger effect = lower value 0.983 | S. cerevisiae deletion strains, locus YOR070C, strain gyp1, stronger effect = lower value 1.02 | S. cerevisiae deletion strains, locus YOR080W, strain dia2, stronger effect = lower value 1.01 | S. cerevisiae deletion strains, locus YOR083W, strain WHI5, stronger effect = lower value 1.04 | S. cerevisiae deletion strains, locus YOR106W, strain vam3, stronger effect = lower value 1.02 | S. cerevisiae deletion strains, locus YOR136W, strain idh2, stronger effect = lower value 0.993 | S. cerevisiae deletion strains, locus YOR144C, strain elg1, stronger effect = lower value 0.994 | S. cerevisiae deletion strains, locus YOR184W, strain ser1, stronger effect = lower value 1.03 | S. cerevisiae deletion strains, locus YOR231W, strain MKK1, stronger effect = lower value 0.988 | S. cerevisiae deletion strains, locus YOR265W, strain rbl2, stronger effect = lower value 1.02 | S. cerevisiae deletion strains, locus YOR270C, strain vph1, stronger effect = lower value 1 | S. cerevisiae deletion strains, locus YOR290C, strain snf2, stronger effect = lower value 1.03 | S. cerevisiae deletion strains, locus YOR316C, strain cot1, stronger effect = lower value 0.989 | S. cerevisiae deletion strains, locus YPL051W, strain arl3, stronger effect = lower value 1.02 | S. cerevisiae deletion strains, locus YPL078C, strain atp4, stronger effect = lower value 1.04 | S. cerevisiae deletion strains, locus YPL106C, strain sse1, stronger effect = lower value 0.978 | S. cerevisiae deletion strains, locus YPL240C, strain hsp82, stronger effect = lower value 1 | S. cerevisiae deletion strains, locus YPL256C, strain CLN2, stronger effect = lower value 0.957 | S. cerevisiae deletion strains, locus YPR119W, strain clb2, stronger effect = lower value 0.984 | S. cerevisiae deletion strains, locus YPR141C, strain kar3, stronger effect = lower value 0.98 | S. cerevisiae deletion strains, locus YPR163C, strain tif3, stronger effect = lower value 0.986 | S. cerevisiae deletion strains, locus YPR167C, strain met16, stronger effect = lower value 1 | S. cerevisiae deletion strains, strain wtn01, stronger effect = lower value 1.01 | S. cerevisiae strains, strain wild type, stronger effect = lower value 1.01
